Consider 20 compounds from PubChem BioAssay (NCI).

Test [1] is described as follows: NCI Yeast Anticancer Drug Screen. Data for the rad50 strain (AID 155).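 Further: 0% = growth of vehicle-only cultures of the same strain.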 Particulars: S. cerevisiae rad50 strain growth inhibition; at 50.0 µM; active compounds read high. A digest of the protocol: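 Genetically altered yeast (DNA repair pathway); compound treatment; growth inhibition vs vehicle ctrl.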
Test [2] is described as follows: NCI Yeast Anticancer Drug Screen. Data for the mec2-1 strain (AID 157). Particulars: S. cerevisiae mec2-1 strain, at 50.0 µM, active compounds read high. In a few lines:
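Cells of the genetically defined mec2-1 yeast strain are incubated with test compound. Inhibition of growth is calculated against vehicle-treated controls.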

Test [3] is described as follows: NCI Yeast Anticancer Drug Screen. Data for the sgs1 mgt1 strain (AID 161).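 Further: 0% = growth of cultures given vehicle only.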 Particulars: S. cerevisiae sgs1 mgt1 strain, at 50.0 µM, active compounds read high. In a few lines:
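Genetically altered yeast, compound exposure, growth inhibition relative to vehicle.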

Test [4] can be described thus: NCI Yeast Anticancer Drug Screen. Data for the cln2 rad14 strain (AID 165).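 Further: 0% = growth equal to vehicle treated cultures.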 The following applies: S. cerevisiae cln2 rad14 strain, at 50.0 µM, active compounds read high. In a few lines:
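The screen exposed genetically defined yeast (cln2 rad14) to test compounds and scored growth inhibition relative to vehicle-treated controls.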

The nature of test [5]: NCI Yeast Anticancer Drug Screen. Data for the bub3 strain (AID 167). The following applies: S. cerevisiae bub3 mutant strain, at 50.0 µM, active compounds read high. In a few lines: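 Yeast carrying a defined mutation is treated with each compound, and growth is compared with that of vehicle-exposed cells to give inhibition.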
Test [6] in a line: NCI Yeast Anticancer Drug Screen. Data for the mlh1 rad18 strain (AID 175). The following applies: S. cerevisiae mlh1 rad18 strain growth inhibition; at 50.0 µM; active compounds read high. A digest of the protocol:
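Compound-treated yeast growth, normalised to vehicle controls. Strain bears defined DNA repair mutations.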

SMILES strings stand for the structures. The panel holds about 79,000 compounds, 15% with a hit somewhere; the sample as a whole holds those more often. A number with no mark means an inactive call. Activity calls are given as the source filed them. No stated cut-off is given here; in the data, active means growth inhibition above about 70%; inactive means the rest.

With `O=C(Cc1ccccc1)Nc1ccc([N+](=O)[O-])cc1Cl`, the growth inhibition in test [1] is 4.95%; in test [2] it was 16.1%; in test [3] it was 23.4%; in test [4] it was 2.1%; in test [5] it was 6.5%; in test [6], 38.1%.

As to `NS(=O)(=O)c1cc2c(cc1Cl)NC(C(=O)NNC(=O)c1ccncc1)=NS2(=O)=O`, the growth inhibition in test [1] is -1.6%; in test [2] it was -16.5%; in test [3], -4.8%; in test [4], 1.3%; in test [5], -11.9%; in test [6], -20.4%.

Regarding `O=C(CCc1nnc2s/c(=C\c3ccccc3Cl)c(=O)n12)Nc1cc(Cl)ccc1Cl`, the growth inhibition in test [1] was 2.9%; in test [2], -14.7%; in test [3], -36.8%; in test [4], -21.8%; in test [5], -4.8%; in test [6] it was -15.1%.

As for `CC(O)CNCC(C)(C)N` (stereo not given), the growth inhibition is -4.6% in test [1]; -4.65% in test [2]; -4.8% in test [3]; -7.5% in test [4]; 3.15% in test [5]; -1.95% in test [6].

As to `COC1OC(COC(=O)c2ccccc2)C(SC(=O)c2ccccc2)C1OC(=O)c1ccccc1` (stereo not given), the growth inhibition in test [1] was -21.1%; in test [2] it was -1.35%; in test [3], -32.5%; in test [4], -2%; in test [5], -1.4%; in test [6], -12.5%.

`O=C(O)c1cc(C(=O)O)nc(C(=O)O)c1`: the growth inhibition in test [1] was -23.9%; in test [2], -12.1%; in test [3], -16.1%; in test [4], -29.9%; in test [5] it was 5.7%; in test [6] it was -0.6%.

On to `Nc1ncnc2c1ncn2C1OC(CO)C(NC(=O)C(N)CCC(=O)O)C1O` (stereo not given), for which the growth inhibition in test [1] is 1.75%; in test [2] it was -4.2%; in test [3], 21.6%; in test [4] it was -9.4%; in test [5], -0.9%; in test [6], -5.3%.

For the compound `CC1(C)C(=O)C(=Cc2ccco2)C1=O`, the growth inhibition in test [1] was -18.9%; in test [2] it was 0.85%; in test [3], -23.4%; in test [4], 3.2%; in test [5], -14.2%; in test [6], 13%.

Regarding `CC(=O)OCC1OC(Sc2ccc([N+](=O)[O-])cc2)C(OC(C)=O)C(OC(C)=O)C1OC(C)=O` (stereo not given), the growth inhibition in test [1] is 12.3%; in test [2], -11.8%; in test [3], -12.1%; in test [4], -1.35%; in test [5] it was -1.05%; in test [6] it was 17.9%.

Turning to `COC(=O)C1C2CC3C(C2=O)C31` (stereo not given), the growth inhibition in test [1] was 6.45%; in test [2], -4.7%; in test [3], 4.45%; in test [4], 21.1%; in test [5] it was 20.4%; in test [6] it was 6.85%.

Consider `CCOC1CSc2ccccc2C(c2ccccc2)=N1` (stereo not given), for which the growth inhibition was 9.9% in test [1]; -1.4% in test [2]; 0.25% in test [3]; 10.6% in test [4]; 14.7% in test [5]; 6.75% in test [6].

Regarding `COc1c(C)c2c(c(Br)c1N)COCO2`, the growth inhibition in test [1] was 3.75%; in test [2], 16.9%; in test [3], -10.7%; in test [4] it was 8.95%; in test [5], -7.05%; in test [6], -21.6%.

On to `COC(=O)C1CC23CCCC12CC3` (stereo not given), for which the growth inhibition in test [1] is 21.6%; in test [2], -1.25%; in test [3], 2.3%; in test [4], -66.7%; in test [5] it was 8.05%; in test [6] it was -7.05%.

On to `CCCCCCCC/C=C\CCCCCCCC(=O)N1CCN(C(=O)CCCCCCC/C=C/CCCCCCCC)C1`, for which the growth inhibition in test [1] was 20.4%; in test [2], -13.3%; in test [3] it was 4.05%; in test [4] it was 16.4%; in test [5], 0.15%; in test [6], -8.35%.

As for `OCC#C[C@@H]1CC[C@H]1C#CCO`, the growth inhibition in test [1] is 7.3%; in test [2], -3.3%; in test [3], 6.3%; in test [4] it was 2.3%; in test [5], 2.6%; in test [6], -6%.

In the case of `CC(=O)OCC1OC(OC(C)=O)C(NC(=O)CNC(=O)OCc2ccccc2)C(OC(C)=O)C1OC(C)=O` (stereo not given), the growth inhibition is 21.8% in test [1]; 2.8% in test [2]; -16.9% in test [3]; 7.8% in test [4]; -4.75% in test [5]; 4.35% in test [6].

As to `CCCCOC(=O)C(=O)OCCCC`, the growth inhibition in test [1] is 13.7%; in test [2] it was -2.9%; in test [3] it was 3.75%; in test [4] it was 14.8%; in test [5] it was 21.1%; in test [6] it was 17.2%.

On to `N#C/C(c1ccccc1)=[N+](/[O-])O`, for which the growth inhibition is 2.55% in test [1]; -4.9% in test [2]; 2.5% in test [3]; -20.7% in test [4]; -17.5% in test [5]; 13.7% in test [6].

As for `O=C(CBr)c1ccc(S(=O)(=O)c2ccccc2)cc1`, the growth inhibition is 67.3% in test [1]; 92.7% (active) in test [2]; 85% (active) in test [3]; 27.9% in test [4]; 72.2% (active) in test [5]; 78.3% (active) in test [6].

Consider `CCOC(=O)C(NC(=O)CC)(Nc1ccc(S(=O)(=O)Nc2ncccn2)cc1)C(F)(F)F` (stereo not given), for which the growth inhibition in test [1] was -19.4%; in test [2], -14.9%; in test [3], -10.5%; in test [4] it was 20.1%; in test [5] it was -9.55%; in test [6], -7.05%.
